Assay results from PubChem BioAssay AID1159580 (chemical genetic matrix, 2015).
Several values for one entry are separate records, joined by “and”; a condition that tells them apart may be missing. Identical values can stand only once. The whole screen tested about 5,500 compounds, of which about 2,000 (36%) were called active. Inconclusive results (about 18%) are left out. Rule as the data show it: active = normalized growth mostly below about 0.91 (no sharp cut-off); inconclusive = no clear call, values can overlap the other calls; inactive = mostly above about 0.92. This is one part of the list.

Test: chemical genetic growth profiling, strain panel (AID 1159580);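 also: tested at 20 µM; growth read once vehicle control cultures reached saturation at 30 °C; 1 = growth at the plate median or of vehicle wells; lower values mean less growth of the strain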
Details: S. cerevisiae deletion strains, growth OD

Measured: normalized growth

COC(=O)c1cc(=O)c(O)c2c(O)c(O)ccc2c1
inactive: locus YAL021C, strain ccr4, hits give low values 1 | locus YAL026C, strain drs2, hits give low values 0.968 | locus YAL030W, strain snc1, hits give low values 0.991 | locus YBL061C, strain skt5, hits give low values 0.988 | locus YBR009C, strain hhf1, hits give low values 0.985 | locus YBR021W, strain FUR4, hits give low values 1.07 | locus YBR023C, strain chs3, hits give low values 0.995 | locus YBR171W, strain sec66, hits give low values 0.976 | locus YBR229C, strain ROT2, hits give low values 0.976 | locus YBR231C, strain swc5, hits give low values 0.976 | locus YBR279W, strain paf1, hits give low values 1 | locus YCL011C, strain gbp2, hits give low values 1 | locus YCL016C, strain dcc1, hits give low values 0.989 | locus YCL061C, strain MRC1, hits give low values 0.987 | locus YCL069W, strain vba3, hits give low values 1 | locus YCR088W, strain abp1, hits give low values 0.997 | locus YDL005C, strain med2, hits give low values 1.01 | locus YDL040C, strain nat1, hits give low values 0.986 | locus YDR001C, strain nth1, hits give low values 0.999 | locus YDR069C, strain doa4, hits give low values 0.955 | locus YDR159W, strain sac3, hits give low values 0.947 | locus YDR195W, strain ref2 0.934 | locus YDR297W, strain sur2, hits give low values 0.987 | locus YDR334W, strain swr1, hits give low values 0.983 | locus YDR335W, strain msn5, hits give low values 0.994 | locus YDR388W, hits give low values 0.954 | locus YDR392W, strain spt3, hits give low values 0.99 | locus YEL003W, strain gim4, hits give low values 0.996 | locus YEL037C, strain rad23, hits give low values 0.997 | locus YEL061C, strain CIN8 (second series), hits give low values 0.994 | locus YER015W, strain faa2, hits give low values 0.985 | locus YER016W, strain bim1, hits give low values 0.973 | locus YER110C, hits give low values 0.988 | locus YER111C, strain swi4, hits give low values 0.976 | locus YER155C, strain BEM2 (second series), hits give low values 0.977 | locus YFR010W, strain ubp6, hits give low values 0.958 | locus YGL167C, strain pmr1, hits give low values 0.98 | locus YGL173C, strain kem1, hits give low values 0.984 | locus YGL227W, strain vid30, hits give low values 0.988 | locus YGL240W, strain doc1, hits give low values 1.01 | locus YGL253W, strain hxk2, hits give low values 0.998 | locus YGR252W, strain gcn5, hits give low values 0.948 | locus YHR013C, strain ard1, hits give low values 1.04 | locus YHR027C, strain rpn1, hits give low values 0.991 | locus YHR094C, strain hxt1, hits give low values 0.968 | locus YHR142W, strain chs7, hits give low values 1.02 | locus YIR030C, strain dcg1, hits give low values 0.932 | locus YJL092W, strain hpr5, hits give low values 0.991 | locus YJL095W, strain BCK1 (second series), hits give low values 0.99 | locus YJL115W, strain asf1, hits give low values 0.99 | locus YJL129C, strain trk1, hits give low values 0.997 | locus YJL134W, strain LCB3, hits give low values 0.958 | locus YJL154C, strain vps35, hits give low values 1.02 | locus YJL164C, strain tpk1, hits give low values 0.995 | locus YJL166W, strain qcr8, hits give low values 0.999 | locus YJL187C, strain SWE1, hits give low values 0.992
active: locus YCL029C, strain bik1, hits give low values 0.713 | locus YDL035C, strain GPR1, hits give low values 0.512 | locus YDL074C, strain BRE1, hits give low values 0.743 | locus YDL101C, strain DUN1, hits give low values 0.778 | locus YDL185W, strain tfp1, hits give low values 0.631 | locus YDL192W, strain arf1, hits give low values 0.772 | locus YDR101C, strain arx1, hits give low values 0.842 | locus YDR137W, strain rgp1, hits give low values 0.821 | locus YDR150W, strain NUM1, hits give low values 0.852 | locus YDR162C, strain NBP2, hits give low values 0.275 | locus YDR318W, strain mcm21, hits give low values 0.856 | locus YDR502C, strain sam2, hits give low values 0.891 | locus YER155C, strain BEM2, hits give low values 0.922 | locus YER167W, strain BCK2, hits give low values 0.862 | locus YGL078C, strain dbp3, hits give low values 0.732 | locus YGL086W, strain mad1, hits give low values 0.71 | locus YGL248W, strain PDE1, hits give low values 0.73 | locus YGR078C, strain PAC10, hits give low values 0.713 | locus YGR135W, strain pre9, hits give low values 0.795 | locus YGR229C, strain SMI1, hits give low values 0.151 | locus YHR030C, strain SLT2, hits give low values 0.604 and 0.636 | locus YHR079C, strain IRE1 (second series), hits give low values 0.874 | locus YHR079C, strain IRE1, hits give low values 0.81 | locus YHR129C, strain ARP1, hits give low values 0.681 | locus YHR200W, strain rpn10, hits give low values 0.878 | locus YIL066C, strain RNR3, hits give low values 0.552 | locus YIL073C, strain SPO22, hits give low values 0.416 | locus YIL125W, strain kgd1, hits give low values 0.812 | locus YJL095W, strain BCK1, hits give low values 0.59 and 0.624 | locus YJL168C, strain set2, hits give low values 0.924 | locus YJL187C, strain SWE1 (second series), hits give low values 0.627
